Test results: PubChem BioAssay AID493151 (Sanford-Burnham Center for Chemical Genomics, 2011)
In all, about 1,400 compounds went through this assay and about 860 (61%) were called active.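 How the source made its calls: active means inhibition reaching a set limit, 80% of the first screen's cutoff, at 20 µM in any replicate; inactive means the rest.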 The set was probably picked from earlier hits. Shown is part of a subset that was picked to be rich in actives.

What follows are compounds tested against DNA dC->dU-editing enzyme APOBEC-3A (Homo sapiens) (UniProt P31941) (assay: APOBEC3A deaminase inhibitors, retest, confirmation, selectivity assay for APOBEC3G inhibitor project, biochemical, single concentration, fluorescence readout (AID 493151;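 further: plate controls were DMSO wells with A3A for no effect and wells lacking A3A enzyme for full effect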)). Details: recombinant A3A, ssDNA deaminase UDG fluorescence assay; at 20 µM; hits give high values.
Chain of DNA dC->dU-editing enzyme APOBEC-3A (Homo sapiens) (P31941 whole entry, looked up): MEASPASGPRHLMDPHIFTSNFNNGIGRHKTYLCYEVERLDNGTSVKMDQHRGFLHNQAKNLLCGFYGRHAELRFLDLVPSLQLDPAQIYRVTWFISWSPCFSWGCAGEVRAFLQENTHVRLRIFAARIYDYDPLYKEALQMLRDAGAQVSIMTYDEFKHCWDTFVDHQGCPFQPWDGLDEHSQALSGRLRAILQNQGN
CCN(CC)CCOC(=O)c1cc2cc(COC)ccc2o1 was tested, and the inhibition was 80.1% (active).
In the case of O=C(O)CCn1cc(C=C2C(=O)NC(=S)NC2=O)c(-c2cccc(Br)c2)n1, the inhibition is reported as 52.3% (active).
